ALDH1A1 inh: inhibitors of human aldehyde dehydrogenase 1A1; P00352; AID 1030; Purified ALDH1A1, NADH fluorescence, propionaldehyde substrate; Potency, µM (highest dose often 75.3 µM), inactives show top-dose activity, negative = inhibition, most hits filed as inhibitors; actives 7.3% (n = 220,000); active = well fitted inhibition curve with a large enough effect, not every such curve was filed as active; inconclusive = small, poorly fitted or top-dose-only effect, or another doubt; inactive = no such curve, though single readings can be large or run the other way;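 also: plate controls were no enzyme wells and a reference inhibitor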
HPGD block: HPGD (human) dehydrogenase inhibition. AID 894. actives 4.3% (n = 150,000). Potency, µM, without a hit: at the top dose activity change, negative = inhibition, hits mostly inhibitors. purified HPGD, NADH fluorescence kinetic, PGE2 substrate. P15428; active = well fitted inhibition curve with a large enough effect, not every such curve was filed as active; inconclusive = small, poorly fitted or top-dose-only effect, or another doubt; inactive = no such curve, though single readings can be large or run the other way; also: % is scaled to controls: 0 for no effect and ±100 for the full control effect
Target sequence (P15428 whole entry, looked up): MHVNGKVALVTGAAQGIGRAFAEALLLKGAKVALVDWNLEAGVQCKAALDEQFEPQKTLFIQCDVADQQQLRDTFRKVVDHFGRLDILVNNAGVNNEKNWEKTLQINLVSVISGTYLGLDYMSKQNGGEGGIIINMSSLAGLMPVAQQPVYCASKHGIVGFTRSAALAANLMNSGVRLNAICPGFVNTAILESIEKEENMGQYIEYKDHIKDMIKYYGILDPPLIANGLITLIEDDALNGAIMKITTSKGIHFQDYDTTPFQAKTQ
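20 nM HPGD preincubated 15 min at room temperature with compound in 50 mM Tris-HCl pH 8, 0.01% Tween 20. Started with 1 mM NAD+ and 30 uM prostaglandin E2; NADH fluorescence (360/450 nm) read 5 times over 30-s intervals, last minus first.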
Luc counter: Kinase-Glo luciferase inhibition (counter-screen); Potency, µM (doses to about 38.3 µM), for the others: at the highest dose activity change, negative = inhibition, most hits filed as inhibitors; actives 0.28% (n = 200,000); AID 1379; Kinase-Glo luciferase, ATP luminescence, 8 min; also: % is scaled to controls: 0 for no effect and ±100 for the full control effect; nearly all actives have a fitted effect of over 60% in size
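Luminescence was the read-out, taken after 8-minute incubation at ambient temperature. Luciferase turned over luciferin with 10 uM ATP in imidazole pH 7.2 buffer containing KCl, MgCl2, Tween 20 and BSA.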
HttQ103 aggreg: reduces HttQ103-GFP aggregates in PC12 cells | actives 1.1% (n = 220,000) | PC12 HttQ103-GFP aggregates, Acumen cytometry, 40 h | AID 1688 | Potency, µM (highest dose often 46.1 µM), inactives show at the highest dose activity change, negative = inhibition, usual class: inhibitors; also: % is scaled to controls: 0 for no effect and ±100 for the full control effect; nearly all actives have a fitted effect of over 60% in size
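Steps: seed 1500 PC12 HTTQ103-GFP cells/well; add tebufenozide, 100 nM final; add compound titration; add ATPLite reagent; quantify GFP aggregates by laser scanning cytometry.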
HTT ATP protect: Huntington cell model cytoprotection by ATP luminescence. actives 0.14% (n = 230,000). AID 1471. Potency, µM (highest dose often 56.4 µM), without a hit: cytoprotection (ATP increase), most hits filed as activators. PC12 HTT-Q103 induced, cytoprotection, ATP luminescence, 40 h; also: % of control where 0% means no effect; nearly all actives have a fitted effect of over 45% in size
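PC12 cells with ecdysone-inducible HTT exon 1 Q103-GFP, induced with 100 nM tebufenozide and co-treated with library compounds in a dose series (1536-well, 1500 cells/well). Cytoprotection read as ATP content by ATPlite luminescence.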
LMNA splice mod: modulators of lamin A splicing | HeLa LMNA splicing GFP/RFP minigene ratio, 48 h | Potency, µM (doses to about 46.1 µM), without a hit: at the highest dose ratio change, negative = inhibition, most hits filed as inhibitors | actives 0.01% (n = 200,000) | AID 1487; active = well fitted inhibition curve with a large enough effect in the signal ratio, with a control signal flat, not every such curve was filed as active; inconclusive = small, poorly fitted or top-dose-only effect, or effect the other way, or a change in a side signal; the % refers to the signal ratio; also: % is scaled to controls: 0 for no effect and ±100 for the full control effect
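S3 HeLa stable clones carrying a lamin A-EGFP splicing minigene plus DsRed2 were seeded at 600 cells/well in Opti-MEM with 2% FBS, pin-dosed and incubated 48 h at 37°C. Acumen cytometry (488 nm) gave the GFP/RFP total-intensity ratio.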
An asterisk follows results filed as active; ? = inconclusive; . = no result shown; [ ] = another dose, or the depositor's remark. This is a sample that favours compounds with a hit; in the whole collection about 9% have one here. Unless noted, calls follow the shape of the dose curve; as a rule, active = well fitted curve in the direction sought with a large enough effect; inconclusive = small, poorly fitted or top-dose-only effect, or another doubt; inactive = no such curve, though single readings can be large; an effect the other way counts as inactive or inconclusive. Potency is read from the fitted curve at half-maximal effect.

SMILES	ALDH1A1 inh	HPGD block	Luc counter	HttQ103 aggreg	HTT ATP protect	LMNA splice mod
COc1ccc(/C=N/NC(=O)c2cccc([N+](=O)[O-])c2)cc1OS(=O)(=O)c1ccc(C)cc1	13µM*	-22%	6%	-29%	-28%	17%
COC(=O)c1ccccc1NC(=O)CSc1nc(N)cc(=O)[nH]1	-6%	.	-7%	-2%[9.22 µM]	9%[10 µM]	1%[46 µM]
Cc1ccc(S(=O)(=O)CC#CCOC(=O)c2ccc([N+](=O)[O-])cc2)cc1	1.1µM*	13µM*	2%	23%	-11%	?
Cc1nc(CSc2nnc(N)s2)cs1	-1%	.	-1%	-13%	-22%	9%[46 µM]
COc1ccc(N2C(=O)CC(N3CCC(c4nc5ccccc5[nH]4)CC3)C2=O)cc1 (configuration not stated)	?	2%	-1%	?	-14%	7%
CC(C)OCCCNc1ncnc2c1[nH]c1ccccc12	?	-28%	-3%	7.1µM*	19%[1.9 µM]	?
CN(C)S(=O)(=O)c1cccc(NC(=S)N/N=C/C(c2ccccc2)c2ccccc2)c1	10µM*	18µM*	-1%	20%	2%[10 µM]	-10%
O=[N+]([O-])c1cccc2c[nH]nc12	-15%	32µM*	-3%	.	-58%[1.9 µM]	.
COc1ccccc1N(CC(=O)Nc1ccc2c(c1)OCO2)S(=O)(=O)c1ccccc1	-6%	-26%	-7%	-12%	-6%	?
C[C@H](NC[C@H](O)CP(=O)(O)CC1CCCCC1)c1ccc(Cl)c(Cl)c1	1%	-2%	1%	.	1%	.
O=C(OCc1ccco1)c1ccc(S(=O)(=O)N2CCCCC2)cc1	28µM*	-16%	2%	-2%	-4%	-6%
NC(=O)NNc1ncc(C(F)(F)F)cc1Cl	?	.	-2%	22%	-2%	9%[9.22 µM]
CCNC(=S)NNC(=O)c1cc(-c2cccc(C)c2)nc2ccccc12	?	-9%	13µM*	?	-60%	?
COc1ccccc1N1CCN(C(=O)c2cccc3c(=O)c(C)c(-c4ccccc4)oc23)CC1	16%	-3%	2%	-23%	15%[10 µM]	?
COc1cc(C(=S)N2CCCC2)cc(Cl)c1OCC(=O)Nc1ccc(C)cc1C	2.5µM*	7.9µM*	-2%	12%	.	?
Cc1cc2oc(=O)cc(CN3CCC(C)CC3)c2cc1Cl	20µM*	-23%	0%	11%	-8%	-3%
CCOC(=O)c1c(C)[nH]c(C(=O)OCC(=O)N(C)C2CCS(=O)(=O)C2)c1C (configuration not stated)	2%	-4%	-3%	4%	17%	-3%
COc1ccc(/C=C(\C#N)C(=O)OC2CCOC2=O)cc1 (configuration not stated)	18µM*	.	0%	-3%	-34%	?
CCCCS(=O)(=O)/C=C\C1C2C=CC(C2)C1S(=O)(=O)CCCC (configuration not stated)	?	1%	-3%	8%[9.22 µM]	-19%[10 µM]	?
CC(NC(=O)OCc1ccccc1)C(=O)N1CC(O)CC1C(=O)O (configuration not stated)	3%	-1%	0%	.	0.1µM*	?
COc1cc(NC(=S)NC(=O)c2ccccc2F)ccc1NC(=O)c1cccs1	?	.	0%	12%	.	.
COc1cccc(/C=C/C(=O)N2CCN(S(=O)(=O)c3ccccc3)CC2)c1OC	.	.	.	1%[9.22 µM]	-6%[10 µM]	.

Screening results (PubChem BioAssay)
